LGR2 inh: inhibitors of bursicon-induced LGR2 CRE-luciferase signal, primary screen, cell-based, HEK293, CRE-luciferase reporter, bursicon stimulation. inhibition, % at 9.99 µM. AID 720647, 2013. Drosophila bursicon receptor LGR2 (rickets). bursicon-stimulated, 4 h. actives 0.35% (n = 380,000);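 active = drop in luminescence signal, shown as inhibition above about 50% in the replicate tests, limit read from the data, passing the limit was not always enough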;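 also: agonist challenge used bursicon conditioned medium at about half maximal strength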
rRNA inh HTS: reduced GFP signal of wild-type E. coli, primary screen, bacterial rRNA inhibitor project, GFP/RFP fluorescence, OD600, single point. E. coli WT GFP vs humanized-ribosome RFP mutants, 24 h; hits give low values; DMSO median 0, no signal -100. GFP signal change (wild-type ribosome), % (test concentration not listed). actives 1.6% (n = 350,000). AID 720706, 2013;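 active = significant combined selectivity score with lowered wild-type GFP, culture density cut under 30%, mutant RFP and density less affected; inactive = any of these conditions unmet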
PAX8 reporter: inhibitors of PAX8-driven TPO luciferase reporter, primary screen, RMG-I cells, single concentration; actives 1.2% (n = 360,000); SteadyGlo, 24 h; AID 652154, 2013; inhibition, % at 12.6 µM;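 active = mean replicate inhibition at least 60% with every replicate also reaching 60%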;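 also: luciferase light reporting Pax8 driven TPO promoter activity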
EWS-Fli inh: EWS/Fli-driven NR0B1 reporter inhibitors, primary screen, A673 cells, NR0B1 luciferase, luminescence, MLPCN library; inhibition, % at 12.6 µM; actives 0.67% (n = 350,000); AID 651661, 2012; viability-normalised;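 active = mean inhibition of at least 50% after viability correction, with every replicate also passing that limit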;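 also: firefly luciferase signal divided by Alamar Blue viability fluorescence both relative to DMSO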
SIRT5 block: SIRT5 desuccinylase inhibitors, primary screen, biochemical, fluorescence imaging, single point, set 5 | Purified SirT5, succinyl-peptide AMC, trypsin-coupled fluorescence | inhibition, % at 15 µM | NAD-dependent protein deacylase sirtuin-5, mitochondrial (Homo sapiens), Q9NXA8 | actives 1.1% (n = 330,000) | AID 652115, 2013; in the data active = inhibition above about 15%
Target sequence (Q9NXA8 whole entry, looked up): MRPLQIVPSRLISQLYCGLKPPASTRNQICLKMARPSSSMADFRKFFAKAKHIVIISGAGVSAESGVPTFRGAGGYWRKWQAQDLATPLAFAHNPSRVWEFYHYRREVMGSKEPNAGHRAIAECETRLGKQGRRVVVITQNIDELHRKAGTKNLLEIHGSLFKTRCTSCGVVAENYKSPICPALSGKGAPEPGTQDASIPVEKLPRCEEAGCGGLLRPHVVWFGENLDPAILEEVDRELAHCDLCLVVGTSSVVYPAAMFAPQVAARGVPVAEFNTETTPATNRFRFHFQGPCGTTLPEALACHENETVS
PGC1a acetyl inh: inhibitors of PGC1a acetylation signal, primary screen, cell-based, U2OS, AlphaScreen, inhibitor mode. actives 0.17% (n = 350,000). AID 651687, 2012. AlphaScreen anti-acetyl-lysine; with virally co-expressed GCN5 acetyltransferase. inhibition, % at 15.6 µM;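 active = every replicate shows inhibition of at least 40%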
Numbers stand for hits; n = inactive; u = inconclusive; x = not tested or not shown. The list is not random: actives were taken first. Their share in the collection is about 3.4%.

SMILES	LGR2 inh	rRNA inh HTS	PAX8 reporter	EWS-Fli inh	SIRT5 block	PGC1a acetyl inh
COc1ccc(C(C)NC(=O)Cc2cccs2)cc1 (centres undefined)	n	n	n	n	n	x
CCCC(=O)Nc1ccc2c(c1)OC[C@H](C)N(C(=O)c1ccccc1F)C[C@@H](C)[C@H](OC)CN(C)C2=O	n	n	x	n	x	n
CCN(CC)CCCNc1nc2cc(OC)c(OC)cc2c2nc(-c3ccccc3)nn12	x	x	n	x	x	n
C[C@H](CO)N1C[C@H](C)[C@H](CN(C)C(=O)Cc2ccccc2)OCCCC[C@H](C)Oc2ccc(NS(=O)(=O)c3ccccc3)cc2C1=O	n	n	n	59.8	n	n
CCS(=O)(=O)c1nc(S(=O)(=O)c2ccc(C)cc2)c(N2CCN(CCO)CC2)s1	n	n	n	x	n	n
CC=Cc1ccc2n(c1=O)C[C@@H]1[C@@H](CO)[C@H](C(=O)NC3CCCC3)N[C@H]21 (mixture of isomers)	n	n	x	n	n	n
Cc1nc(C)c(C(=O)Nc2ncc([N+](=O)[O-])s2)o1	n	n	n	57	n	x
CS(=O)(=O)Nc1ccc2c(c1)[C@@H]1C[C@@H](CC(=O)NCc3ccccc3)O[C@H](CO)[C@@H]1O2	n	n	n	n	n	n
CCCOc1ccc(C(=O)Nc2ccc(S(=O)(=O)Nc3onc(C)c3C)cc2)cc1	n	n	n	n	n	n
COc1ccc(NC(=O)Nc2ccc3c(c2)CC(=O)N([C@@H](C)CO)C[C@@H](C)[C@H](CN(C)Cc2ccc(Cl)c(Cl)c2)O3)cc1	n	n	72.4	n	x	n
O=C(N/N=C/c1ccco1)c1cc(-c2ccc(Cl)s2)[nH]n1	n	-26	n	n	n	n
COc1ccc(NC(=O)Nc2ccc3c(c2)C(=O)N([C@@H](C)CO)C[C@H](C)[C@@H](CN(C)Cc2ccccc2)OCCCC[C@H](C)O3)cc1	n	n	n	u	20	n
CC1(C)CN(c2ccccc2)N(C(=O)c2ccc(F)cc2)C1=O	x	x	x	n	24	n
C=CCn1c(-c2cc3cccc(OC)c3o2)n[nH]c1=S	n	-23.2	n	n	n	n
CCCC#Cc1cnc2c(c1)C(=O)N([C@@H](C)CO)C[C@@H](C)[C@H](CN(C)Cc1ccccc1)O2	n	n	x	n	n	n
O=C(O)C1CCC(Cn2c(SCc3cc(=O)n4cc(Br)ccc4n3)nc3ccsc3c2=O)CC1 (centres undefined)	n	n	n	n	17	n
O=C(Nc1ccc(Cl)c(Cl)c1)N[C@@H]1CC[C@H](CCn2cc(C3CC3)nn2)O[C@H]1CO	n	n	n	n	27.3	u
N#C[C@@H]1[C@H](c2ccccc2C2=CCCC2)[C@@H](CO)N1C(=O)CN1CCOCC1	n	n	x	n	n	n
C[C@H]1CCCCO[C@@H](CN(C)Cc2ccc(C(F)(F)F)cc2)[C@@H](C)CN([C@@H](C)CO)C(=O)c2cc(NS(=O)(=O)c3cccs3)ccc2O1	n	n	96	n	n	n
CC(=O)N(C)C[C@@H]1Oc2ccc(N)cc2C(=O)N(C)C[C@@H]1C	x	n	x	x	x	x
Nc1ccc2c(c1)CC(=O)c1ccccc1S2	x	n	93	n	n	n
Cc1[nH]c2ccccc2c(=O)c1C(=O)/C=C/c1ccccc1	74	n	103	n	n	n
COc1ccc(NS(=O)(=O)c2cc(NC(=O)c3ccc(=O)[nH]n3)ccc2N2CCOCC2)cc1	n	-27	n	n	n	n
Nc1cccc2cc(S(=O)(=O)O)ccc12	n	n	n	n	57.2	n
Cc1ccc(NC2=C(Cl)C(=O)OC2OC(=O)c2ccccc2)c(C)c1 (centres undefined)	n	-41	n	n	n	n
SMILES	LGR2 inh	rRNA inh HTS	PAX8 reporter	EWS-Fli inh	SIRT5 block	PGC1a acetyl inh
CN1CCN(Cc2c(C(=O)N/N=C/c3cccc(Br)c3)nnn2-c2nonc2N)CC1	n	n	n	52	n	n
CO[C@@H]1CN(C)C(=O)c2cc(NS(=O)(=O)CC(F)(F)F)ccc2OC[C@H](C)N(Cc2nccs2)C[C@H]1C	n	n	x	n	x	n
CCc1cnc(N2[C@@H](C#N)[C@@H](c3ccc(C#CCC4CCCC4)cc3)[C@@H]2CO)s1	n	n	73	n	n	n
Cc1cc(N)n2nc(C)c(-c3ccc(Cl)cc3)c2n1	n	n	n	n	n	n
COc1cccc(CNC(=O)C[C@@H]2CC[C@H](NC(=O)C3CCC3)[C@@H](CO)O2)c1	n	n	n	n	n	n
CCOc1cc(/C=C2\C(=N)N3N=C(S(C)(=O)=O)SC3=NC2=O)ccc1OCCOc1cccc(OC)c1	n	n	n	n	17	x
CCc1nn(C(C)C(=O)N2CCN(c3ccc(OC)cc3)CC2)c(=O)c2cc3occc3n12 (centres undefined)	n	n	n	55	n	n
CCC(CO)Oc1cc(NC(=O)c2cccc(Cl)c2)c2ncn(C(C)C)c2c1 (centres undefined)	n	n	n	n	n	n
CN1c2ccc(C3=CCCCC3)cc2[C@@H]2[C@@H](CCN2C(=O)C2CC2)[C@H]1CO	n	n	n	n	n	n
Cc1ccc(O)c(-c2cc(C(=O)Nc3ccc(S(=O)(=O)Nc4nccc(C)n4)cc3)[nH]n2)c1	n	-29	n	n	n	n
CCNC(=O)[C@H]1[C@H](CO)[C@H]2Cn3c(ccc(C4=CCCC4)c3=O)[C@@H]1N2C(=O)CC	n	n	n	n	n	x
COc1ccccc1NCC(=O)Nc1cc(S(=O)(=O)N2CCOCC2)ccc1N1CCOCC1	n	n	n	n	n	n
CS(=O)(=O)c1ccc(-c2cc(NC=O)c3ncc(-c4ccc(F)cc4)n3c2)cc1	n	n	68	n	n	n
CC(NCC(=O)Nc1cc(S(=O)(=O)N2CCCCCC2)ccc1Cl)c1ccccc1 (centres undefined)	n	-23	n	n	n	x
COC(=O)C1=C(SC)N(c2ccccc2)C(c2ccccc2)CC1=O (centres undefined)	n	n	91	n	n	x
CCN1C(=O)c2ccccc2Sc2ccc(C(=O)O)cc21	n	n	n	n	n	n
C[C@@H]1CCCCO[C@H](CN(C)C(=O)Cc2ccccc2)[C@H](C)CN([C@@H](C)CO)C(=O)c2cc(NS(=O)(=O)c3ccc(Cl)cc3)ccc2O1	n	n	n	n	n	n
C[C@H]1CN([C@@H](C)CO)C(=O)Cc2cc(NC(=O)Nc3ccccc3)ccc2O[C@H]1CN(C)Cc1ccc(Cl)c(Cl)c1	n	n	n	n	n	n
COc1ccc(S(=O)(=O)N(C)C[C@@H]2OCCCC[C@H](C)Oc3ccc(NC(=O)C4CCCCC4)cc3C(=O)N([C@@H](C)CO)C[C@@H]2C)cc1	n	n	65.4	n	n	n
CSc1ccccc1NC(=O)Nc1cccc(Cl)c1	n	-28	x	n	n	n
CO[C@@H]1CN(C)C(=O)c2cc(NC(=O)Cc3ccccc3)ccc2OC[C@H](C)NC[C@H]1C	n	n	n	n	n	n
C[C@H]1CN([C@@H](C)CO)S(=O)(=O)c2ccc(-c3ccncc3)cc2O[C@@H]1CN(C)Cc1cccnc1	n	n	x	n	n	n

Bioassay records: PubChem, Broad Institute
